Compound activity deposited in PubChem by University of Kansas High Throughput Screening Laboratory.
Pf apPOL inh = Pf-apPOL inhibitors, biochemical, fluorescence; Recombinant Pf-apPOL, molecular beacon fluorescence, 1.5 h; actives 0.25% (n = 210,000); Plasmodium falciparum apicoplast DNA polymerase (apPOL); inhibition, % at 10 µM
mHTT CaM bind = mutant huntingtin-calmodulin interaction inhibitors – biochemical, AlphaScreen, primary screen; AlphaScreen His-mHTT/GST-CaM binding, luminescence; inhibition, % at 15 µM; actives 3.6% (n = 190,000); AID 1671202, 2021;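 further: 0% = both proteins with DMSO and 100% = one protein alone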
Target sequence (P42858 whole entry, looked up, stated change not applied): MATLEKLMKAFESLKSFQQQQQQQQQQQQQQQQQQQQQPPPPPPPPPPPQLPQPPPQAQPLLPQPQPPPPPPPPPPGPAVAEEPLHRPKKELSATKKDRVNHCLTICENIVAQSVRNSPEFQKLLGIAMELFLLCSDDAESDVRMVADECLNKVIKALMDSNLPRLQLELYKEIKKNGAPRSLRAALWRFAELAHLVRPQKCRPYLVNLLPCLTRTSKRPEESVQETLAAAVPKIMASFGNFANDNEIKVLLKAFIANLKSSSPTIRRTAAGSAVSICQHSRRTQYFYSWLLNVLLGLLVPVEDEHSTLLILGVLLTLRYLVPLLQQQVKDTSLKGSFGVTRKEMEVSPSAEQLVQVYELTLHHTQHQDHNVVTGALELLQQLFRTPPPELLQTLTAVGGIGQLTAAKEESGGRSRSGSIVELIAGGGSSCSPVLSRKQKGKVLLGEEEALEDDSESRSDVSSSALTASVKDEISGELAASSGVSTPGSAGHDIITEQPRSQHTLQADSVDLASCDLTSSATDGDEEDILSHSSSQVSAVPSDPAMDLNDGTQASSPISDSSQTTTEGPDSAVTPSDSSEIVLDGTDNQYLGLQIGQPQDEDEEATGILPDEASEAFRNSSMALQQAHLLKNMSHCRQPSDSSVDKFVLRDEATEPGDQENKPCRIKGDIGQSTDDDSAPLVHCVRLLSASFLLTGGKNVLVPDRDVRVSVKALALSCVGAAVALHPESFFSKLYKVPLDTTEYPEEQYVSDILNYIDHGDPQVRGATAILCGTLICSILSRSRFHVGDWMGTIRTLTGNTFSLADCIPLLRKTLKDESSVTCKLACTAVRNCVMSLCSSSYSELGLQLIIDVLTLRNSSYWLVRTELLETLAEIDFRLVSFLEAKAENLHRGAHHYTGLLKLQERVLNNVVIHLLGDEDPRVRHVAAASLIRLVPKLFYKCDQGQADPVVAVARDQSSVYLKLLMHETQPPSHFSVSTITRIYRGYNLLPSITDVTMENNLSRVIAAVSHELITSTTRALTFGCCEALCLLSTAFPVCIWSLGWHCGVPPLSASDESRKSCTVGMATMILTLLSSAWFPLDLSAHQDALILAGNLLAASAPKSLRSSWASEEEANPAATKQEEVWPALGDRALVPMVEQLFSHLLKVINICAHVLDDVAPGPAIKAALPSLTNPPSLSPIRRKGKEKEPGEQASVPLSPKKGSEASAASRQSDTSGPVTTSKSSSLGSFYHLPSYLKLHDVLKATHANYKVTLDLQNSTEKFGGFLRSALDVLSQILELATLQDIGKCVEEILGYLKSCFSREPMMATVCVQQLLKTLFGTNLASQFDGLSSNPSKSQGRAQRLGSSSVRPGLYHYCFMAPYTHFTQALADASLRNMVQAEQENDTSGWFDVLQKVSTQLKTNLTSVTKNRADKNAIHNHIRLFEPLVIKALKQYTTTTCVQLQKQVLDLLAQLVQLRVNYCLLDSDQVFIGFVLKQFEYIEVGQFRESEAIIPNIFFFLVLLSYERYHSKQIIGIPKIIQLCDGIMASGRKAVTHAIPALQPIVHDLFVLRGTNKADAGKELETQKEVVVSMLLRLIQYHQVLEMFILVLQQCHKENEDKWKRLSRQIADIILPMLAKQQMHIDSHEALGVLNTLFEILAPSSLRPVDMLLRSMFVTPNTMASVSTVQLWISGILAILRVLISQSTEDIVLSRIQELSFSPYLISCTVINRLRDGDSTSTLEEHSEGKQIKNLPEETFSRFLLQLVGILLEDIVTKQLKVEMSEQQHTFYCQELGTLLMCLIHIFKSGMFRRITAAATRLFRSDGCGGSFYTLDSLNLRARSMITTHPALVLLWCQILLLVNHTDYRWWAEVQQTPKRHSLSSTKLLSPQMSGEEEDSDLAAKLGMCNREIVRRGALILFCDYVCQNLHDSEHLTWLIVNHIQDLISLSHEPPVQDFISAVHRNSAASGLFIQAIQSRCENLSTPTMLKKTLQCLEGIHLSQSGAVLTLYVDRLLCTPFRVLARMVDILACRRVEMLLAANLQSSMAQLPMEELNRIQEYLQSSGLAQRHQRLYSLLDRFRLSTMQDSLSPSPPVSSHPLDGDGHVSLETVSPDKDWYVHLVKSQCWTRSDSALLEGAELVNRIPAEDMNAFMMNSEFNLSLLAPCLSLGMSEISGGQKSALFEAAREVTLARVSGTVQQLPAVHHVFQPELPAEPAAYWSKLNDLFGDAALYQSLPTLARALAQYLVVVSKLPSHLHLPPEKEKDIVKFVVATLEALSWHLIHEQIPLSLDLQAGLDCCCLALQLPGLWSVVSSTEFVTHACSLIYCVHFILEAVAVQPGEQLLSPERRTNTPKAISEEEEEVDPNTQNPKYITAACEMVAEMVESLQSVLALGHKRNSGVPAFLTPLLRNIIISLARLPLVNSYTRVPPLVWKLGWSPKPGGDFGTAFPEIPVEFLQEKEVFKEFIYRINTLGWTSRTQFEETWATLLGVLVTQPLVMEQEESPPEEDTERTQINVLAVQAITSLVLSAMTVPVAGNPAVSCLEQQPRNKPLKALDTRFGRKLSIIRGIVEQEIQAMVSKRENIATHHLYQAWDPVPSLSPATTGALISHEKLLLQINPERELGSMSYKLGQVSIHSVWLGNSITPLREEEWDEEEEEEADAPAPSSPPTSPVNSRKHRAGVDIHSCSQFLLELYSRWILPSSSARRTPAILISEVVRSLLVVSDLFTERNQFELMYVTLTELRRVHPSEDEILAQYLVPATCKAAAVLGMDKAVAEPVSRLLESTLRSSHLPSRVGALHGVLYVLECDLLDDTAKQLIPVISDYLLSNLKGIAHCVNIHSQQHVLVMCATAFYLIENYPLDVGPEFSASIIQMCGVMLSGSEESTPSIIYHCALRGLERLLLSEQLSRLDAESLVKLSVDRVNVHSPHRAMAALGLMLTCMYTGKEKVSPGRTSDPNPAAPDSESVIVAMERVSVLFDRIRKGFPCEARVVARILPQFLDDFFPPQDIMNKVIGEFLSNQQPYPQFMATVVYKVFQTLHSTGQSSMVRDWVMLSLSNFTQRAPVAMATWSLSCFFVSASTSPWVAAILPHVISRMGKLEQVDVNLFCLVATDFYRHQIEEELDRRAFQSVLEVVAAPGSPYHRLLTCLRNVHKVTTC
Starred values were filed as active, the others as inactive; / = no result given. Only some compounds are listed: those with a hit (about 3.5% of all), similar ones and a draw of the others. No stated cut-off is given here; in the data, active means inhibition above about 50%; inactive means the rest.

SMILES | Pf apPOL inh | mHTT CaM bind
Cc1ccccc1NS(=O)(=O)c1cccs1 | 2 | 0
Cc1c(C(=O)NCc2ccccc2Cl)oc2ccc(S(=O)(=O)N3CCCCCC3)cc12 | -1 | -9
O=C(Nc1nc2ccccc2s1)c1cccc(Br)c1 | -6 | -13
CC(C)C1C(=O)N(Cc2cn(Cc3ccco3)nn2)CCS(=O)(=O)N1Cc1ccc(-c2ccc(Cl)cc2)cc1 (stereo not drawn) | -14 | 50
COc1ccc(-n2nc3c(c2NC(=O)C2CCCC2)CS(=O)(=O)C3)cc1 | 4 | 4
COc1cc(OC)c2c(-c3ccccc3)cc(=O)oc2c1C(CC(=O)N1CCN(c2ccccc2)CC1)c1ccc(N(C)C)cc1 (stereo not drawn) | -7 | 58*
Cc1ccc(Cl)cc1NC(=O)C1CC(=O)N(c2cccc([N+](=O)[O-])c2)C1 (stereo not drawn) | -10 | 54*
CCOc1ccc(S(=O)(=O)N2CCC(c3nc4ccncc4n3CC(C)C)C2)cc1 (stereo not drawn) | -6 | 3
O=C(c1ccccc1Cl)N1CCCN(C2CCN(Cc3ccc(F)cc3)C2=O)CC1 (stereo not drawn) | -4 | 57*
C=CCN(c1ccccc1)S(=O)(=O)c1ccc2[nH]cc(C(=O)NCCOC)c(=O)c2c1 | -10 | 50*
CCn1c(=O)c(N2CCCC(C(=O)NC3CCCCCCC3)C2)nc2ccccc21 (stereo not drawn) | -8 | 64*
O=C(OCC1OC(O)C(O)(COC(=O)c2cc(O)c(O)c(O)c2)C1O)c1cc(O)c(O)c(O)c1 (stereo not drawn) | 64* | /
CCOc1ccc(C2C3=C(CC(c4ccccc4)CC3=O)Nc3ncnn32)cc1OC (stereo not drawn) | -5 | 13
O=C(NCc1ccco1)N1CCc2nc3cc(-c4ccccc4Cl)[nH]n3c(=O)c2C1 | 27 | 68*
C#CC(C=CC)OC(=O)c1ccccc1C(=O)O (stereo not drawn) | 53* | /
Cc1[nH]c2ccccc2c1SCCNC(=O)c1c(F)cccc1F | -8 | 12
O=C(c1cccs1)N1CCN(c2nnc3ccc(C(F)(F)F)cn23)CC1 | 2 | -2
CC(=O)N1CCN(C(=O)C23CC4(C)CC(C)(CC(C)(C4)C2)C3)CC1 | -4 | 9
O=C(Nc1ccccc1F)C1CCCN(C(=O)c2cccc(C(F)(F)F)c2)C1 (stereo not drawn) | 8 | 28
C=CCn1c(=N)c(C(=O)NCC)cc2c(=O)n3ccccc3nc21 | 10 | 1
CCCN(CCC)S(=O)(=O)c1ccc(C(=O)N(Cc2ccccc2)Cc2ccc(OC)c(OC)c2)cc1 | -6 | /
CC1(C)C(=O)OC(c2ccc(F)cc2)C2(CCCCC2)C1=O (stereo not drawn) | -4 | -11
c1ccc(CSc2nnc3ccc(-c4ccccn4)nn23)nc1 | -1 | -7
CCC(C)NC(=O)CSc1nc2n[nH]c(C)c2c(=N)n1-c1ccc(OC)cc1 (stereo not drawn) | -4 | 48
O=C1C[C@H]2C=CCc3cccc(c32)CN1Cc1ccc(Br)cc1 | -8 | 12
SMILES | Pf apPOL inh | mHTT CaM bind
Cc1ccc(C(=O)CC(=O)c2ccccc2O)cc1 | -1 | 45
Oc1ccc(Cl)cc1C1=NC2(CCNCC2)NC(c2ccccc2O)C1 (stereo not drawn) | -4 | 100*
O=C1OC(c2ccccc2)=N/C1=C/c1ccc(-c2ccc(Cl)c(C(=O)O)c2)o1 | -2 | 20
O=C(Cc1ccc(Cl)cc1)N1CCc2nc(-c3ccc(Cl)cc3)ncc2C1 | -3 | -6
COc1ccc(C(C)NC(C)=O)cc1OC (stereo not drawn) | -6 | -8
O=c1nc(/C=C/c2cccn2-c2ccc([N+](=O)[O-])cc2)cc(C(F)(F)F)[nH]1 | -1 | 8
O=C1CC(c2ccc3c(c2)OCO3)CC2=C1C(c1ccc3c(c1)OCO3)Nc1ccccc1N2 (stereo not drawn) | -2 | 27
CN(C)c1ccc(NC(=O)CN2CCN(C3c4ccccc4-c4ccccc43)CC2)cc1 | -2 | 36
O=C(O)c1ccc(NC(=O)c2cc3ccccc3o2)cc1 | -1 | 0
CCc1nc(-c2ccc(C(=O)N3CCN(C4CCCCC4)CC3)cc2)cs1 | -5 | 17
CCC(=O)Nc1c(-c2ccc(Cl)cc2)nc2ccccn12 | -3 | 11
COc1ccc(NC(=O)c2ccc(OC)c([N+](=O)[O-])c2)cc1OC | 0 | 7
CCOc1ccc(-c2c(C#N)c(N)n3c(nc4ccccc43)c2C#N)cc1OC | 0 | 47
Cc1cc(C)cc(NC(=O)C2CC(=O)N(c3ccc4oc(C)nc4c3)C2)c1 (stereo not drawn) | -1 | -1
O=C(Cn1cnc([N+](=O)[O-])n1)Nc1cc(Oc2cccc(C(F)(F)F)c2)cc([N+](=O)[O-])c1 | -2 | 51*
Brc1cccc(C2C=C(c3cccs3)Nc3ncnn32)c1 (stereo not drawn) | 65* | 13
Cc1cc(C)nc(NS(=O)(=O)c2ccc(NC(=O)C3COc4ccccc4O3)cc2)n1 (stereo not drawn) | -8 | 4
CNC(=O)c1cc(Nc2nnc(-c3ccc(C)cc3)c3ccccc23)ccc1OC | 0 | 72*
CCCOc1ccc(-c2nc3s/c(=C\c4cccc([N+](=O)[O-])c4)c(=O)n3n2)cc1 | -5 | -1
Cc1ccc(Nc2nccc(C3CCCN(C(=O)C(C)(C)C)C3)n2)cc1 (stereo not drawn) | -3 | 39
COc1nn(C)cc1C(=O)N1CCN(c2nc3ccc([N+](=O)[O-])cc3s2)CC1 | -9 | -16
O=C(Nc1ccc2c(c1)OCO2)C1CC(=O)N(CCc2c[nH]c3ccc(Cl)cc23)C1 (stereo not drawn) | -4 | 82*
O=C(C1CCN(CC2CC=CCC2)CC1)N1CCN(Cc2ccccc2)CC1 (stereo not drawn) | 0 | 17
COc1ccc(Br)cc1/C=C1\C(=O)NN(c2ccc(C)c(C)c2)C1=O | -15 | 23
Cc1cccc2c(C(=O)NC3CCCC3)c3c(nc12)CCC3 | -3 | -4
SMILES | Pf apPOL inh | mHTT CaM bind
Cc1c(Br)cc(C(=O)NC2CC(C)(C)NC(C)(C)C2)c(C)c1C | -1 | -4
COc1ccc2nc(SC(=O)c3ccccc3)nc(C)c2c1 | -5 | 100*
CC(C)C(=O)N1CCc2c(c(C(=O)NCc3ccccc3)nn2C)C1 | -6 | 0
O=C(Nc1ccc(F)c(F)c1)c1ccc(N2CC3CC(C2)c2cccc(=O)n2C3)c([N+](=O)[O-])c1 (stereo not drawn) | -5 | 22
CCNC(=O)C1CCN(c2nc3ccc(-c4ccc(OC)cc4)nc3s2)CC1 | 7 | 62*
COc1ccc(Br)cc1/C=C/c1ccc2cccc(O)c2n1 | -5 | 45
O=c1c2ccccc2c(-c2ccc(Cl)cc2)nn1-c1cc(N2CCNCC2)ccc1[N+](=O)[O-] | 2 | 98*
O=C1/C(=C/c2c[nH]c3ccccc23)Sc2ccccc21 | -5 | 13
Cc1ccc2[nH]c3c(c2c1)CC(NC(=O)CC1C=CCC1)CC3 (stereo not drawn) | 6 | 97*
O=C(Nc1cc(F)ccc1F)N1CCn2cccc2C1Cc1ccccc1 (stereo not drawn) | -2 | -2
O=C1N=C(N2CCOCC2)S/C1=C\C=C\c1ccccc1 | -4 | 26
O=C(Nc1ccccc1F)N1CCC2(CC1)Nc1ccccc1-n1cccc12 | -3 | 50*
CCOc1ccccc1NC(=O)CCN1CCN(C2c3ccccc3-c3ccccc32)CC1 | 0 | 57*
COc1ccccc1C1CC(c2cccc(F)c2)=NN1C(=O)CN1CCCCC1 (stereo not drawn) | -5 | 32
Cc1cc(C)nc(SCC(=O)NCc2ccco2)n1 | 1 | -6
